IL1B secr inh = inhibitors of inflammasome signaling (IL-1 beta secretion); 4.7% of 360,000 active; activity change, % at 57.5 µM; AID 743279; THP-1 LPS/ATP IL-1B secretion, AlphaLISA, 16 h; stronger effect = lower value; in the data active means activity change below about -50%; inconclusive means mostly about -30% to -49%
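Secreted IL-1B measured by AlphaLISA bead assay after 16 h compound exposure of THP-1 cells; compounds (final up to 57.5 uM) added 1 h before LPS (250 ng/mL) and ATP (1.25 mM) stimulation; lower signal means less secretion.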
12-LOX inh = ALOX12 (human) lipoxygenase inhibition. purified 12hLO, xylenol orange hydroperoxide absorbance. 1.1% of 580,000 active. Potency, µM (highest dose often 108 µM), for inactives: at the highest dose activity change, negative = inhibition, most hits filed as inhibitors. P18054; further: potency means the concentration at half of the fitted maximal effect
Target sequence (P18054 whole entry, looked up): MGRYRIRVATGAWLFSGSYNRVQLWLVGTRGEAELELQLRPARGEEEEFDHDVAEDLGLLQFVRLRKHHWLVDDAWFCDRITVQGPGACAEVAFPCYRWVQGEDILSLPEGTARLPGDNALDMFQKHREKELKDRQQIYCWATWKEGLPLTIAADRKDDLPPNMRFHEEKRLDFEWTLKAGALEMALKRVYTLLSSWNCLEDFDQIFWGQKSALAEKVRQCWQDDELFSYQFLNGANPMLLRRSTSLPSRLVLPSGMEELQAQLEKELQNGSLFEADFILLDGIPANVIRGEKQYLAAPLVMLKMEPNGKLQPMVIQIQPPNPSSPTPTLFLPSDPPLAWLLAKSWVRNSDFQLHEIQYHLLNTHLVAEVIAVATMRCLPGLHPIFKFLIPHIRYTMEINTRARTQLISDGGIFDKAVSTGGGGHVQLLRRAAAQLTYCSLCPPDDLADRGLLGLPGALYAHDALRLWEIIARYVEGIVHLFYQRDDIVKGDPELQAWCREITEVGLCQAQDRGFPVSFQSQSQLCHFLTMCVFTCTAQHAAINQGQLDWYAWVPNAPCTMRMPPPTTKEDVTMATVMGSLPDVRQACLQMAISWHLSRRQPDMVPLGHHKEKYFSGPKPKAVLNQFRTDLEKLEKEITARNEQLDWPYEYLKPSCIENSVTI
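Hydroperoxide product was detected by ferrous iron/xylenol orange as the 573 to 405 nm absorbance ratio. Arachidonic acid at 40 uM (final) was turned over for 30 min at room temperature by 150 nM human 12hLO, pH 7.0 Hepes buffer, after 15 min compound preincubation.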
DT40 TDP1 no CPT = qHTS for Inhibitors of human tyrosyl-DNA phosphodiesterase 1 (TDP1): qHTS in cells in absence of CPT. DT40 Tdp1-/- hTDP1 cells, no CPT, ATP luminescence, 48 h. Potency, µM (top dose mostly 46.2 µM), without a hit: at the top dose activity change, negative = growth inhibition, hits mostly inhibitors. 15% of 420,000 active; further: potency means the concentration at half of the fitted maximal effect; nearly all actives have a fitted effect of over 55% in size
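Readout: luminescence from CellTiter-Glo after 30 min in the dark at RT. Cells: DT40 Tdp1-/- with stable hTDP1, 400/well. Exposure: compounds alone, ≥48 hr, 37 °C.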
HT1080 IDH1KD tx = toxicity to HT-1080 IDH1 knockdown cells (counter line) | Potency, µM (top dose mostly 46.1 µM), inactives show top-dose activity, negative = toxicity, most hits filed as cytotoxic | 2% of 360,000 active | AID 686971 | HT-1080 IDH1 knockdown viability, ATP luminescence, 48 h;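 further: potency means the concentration at half of the fitted maximal effect; 0% = DMSO wells and -100% = cell-free medium wells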
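Knockdown cells (IDH1KD HT-1080) received compounds 2 h after plating at 750 cells/well and were kept 48 h at 37 °C in 5% FBS RPMI. A CellTiter-Glo luminescence read gave % activity for curve fitting.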
HT1080NT lethal = kills 2HG-producing HT-1080-NT fibrosarcoma cells; HT-1080-NT fibrosarcoma viability, CellTiter-Glo ATP luminescence, 48 h; Potency, µM (doses to about 46.1 µM), inactives show at the highest dose activity, negative = less viability, usual class: cytotoxic; 1.6% of 360,000 active; AID 686970;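 further: NT is the 2HG producing partner of a matched IDH1 knockdown line; potency means the concentration at half of the fitted maximal effect; 0% = DMSO-treated cells and -100% = media-only wells without cells; nearly all actives have a fitted effect of over 55% in size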
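Toxicity toward the 2HG-producing NT line was scored as %Activity, normalised to DMSO and no-cell wells, from CellTiter-Glo luminescence after 48 hours' treatment.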
TDP1 cell CPT = growth inhibition of DT40 Tdp1-/-;hTDP1 cells with camptothecin (screen for TDP1 inhibitors); 12% of 420,000 active; chicken DT40 Tdp1-/-;hTDP1 cells + 20 nM CPT, ATP luminescence, 48 h; Potency, µM (top dose mostly 46.2 µM), for the others: at the highest dose activity change, negative = growth inhibition, most hits filed as inhibitors; further: potency means the concentration at half of the fitted maximal effect; nearly all actives have a fitted effect of over 55% in size
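Chicken DT40 Tdp1-/- cells complemented with human TDP1, 400 cells/well, exposed to compounds plus 20 nM camptothecin for at least 48 h at 37 C; viability read as ATP content by CellTiter-Glo luminescence.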
Numbers without * were called inactive; ? = inconclusive; · = no result given; [ ] = dose if it differs, or a comment. The sample as a whole holds a higher share of hits than the screen did. Unless noted, the call rests on the fitted dose curve; in most records, active means well fitted curve in the direction sought with a large enough effect; inconclusive means small, poorly fitted or top-dose-only effect, or another doubt; inactive means no such curve, though single readings can be large; an effect the other way counts as inactive or inconclusive. Unless noted, on the % scale 0 is the no-effect control and ±100 the full control effect.

SMILES	IL1B secr inh	12-LOX inh	DT40 TDP1 no CPT	HT1080 IDH1KD tx	HT1080NT lethal	TDP1 cell CPT
Cc1ccc(S(=O)(=O)Nc2ccc(Nc3nccn4c(-c5cccc(OC(F)(F)F)c5)cnc34)cc2)cc1	-26	?	12µM*	?	18µM*	18µM*
COc1ccc(OC)c(CNC(=O)c2ccc(NC(=O)c3nsc4ccccc34)cc2)c1	·	3%	18µM*	·	·	?
Cc1ccccc1CN1CCN2C=C(C(=O)NCC3CC3)OC2=NC1=O	·	-8%	·	·	·	·
COCCn1c(C)cc(C(=O)COc2nc3ccccc3nc2C)c1C	-18	-4%	15µM*	-29%	-12%	16µM*
O=C(CC(c1ccc(F)cc1)c1cn(Cc2ccccc2)c2ccc([N+](=O)[O-])cc12)N1CCOCC1 (stereo not drawn)	·	13%	·	·	·	·
Cc1ccc(C)c(-c2cc(C(=O)NN3CCOCC3)c3ccccc3n2)c1	15	-7%	?	-10%	-3%	-7%
CCOc1ccccc1N(CC)C(=O)c1nn(C)c2c1CSc1ccccc1-2	0	-1%	?	-10%	-1%	26µM*
CN1CCN(CCCNc2nc3ccccc3c3nc(-c4ccccc4)nn23)CC1	-7	0%	13µM*	24%	11%	?
CCc1nc(N)nc(N)c1-c1ccc(Cl)c([N+](=O)[O-])c1	-1	0%	0.052µM*	0.18µM*	?	0.18µM*
O=C(CCl)N1CCCC1c1ccc2c(c1)OCCO2 (stereo not drawn)	-102*	-18%	1.2µM*	18µM*	23µM*	0.73µM*
Cc1ccc([C@@H]2[C@@H]3C(=O)N(c4ccccc4)C(=O)[C@@H]3[C@]3(C)C(=O)N(Cc4ccc(-c5ccccc5)cc4)CC(=O)N23)o1	7	?	?	-10%	-6%	18µM*
CNC(=O)c1ccc(NC(=O)CSCc2csc(-c3ccc(F)cc3)n2)cc1	·	-37%	·	·	·	·
N#Cc1ccc(-c2nc3ccc(Cl)cn3c2Cc2ccccc2)cc1	-14	-14%	?	-12%	-7%	21µM*
COc1ccccc1Cn1c(CNS(=O)(=O)c2ccc3c(c2)CCCC3)nc2cccnc21	·	-26%	?	·	·	?
O=C(CN1CCOCC1)N1CCc2ccccc2C(c2ccccc2)C1 (stereo not drawn)	10	?	?	3%	2%	-21%
O=C1CO[C@H]2CCN(CCCc3ccccc3)CC[C@@H]2N1Cc1ccccc1	·	-20%[176 µM]	·	·	·	·
CC1=C(C(=O)Nc2ccccc2C)C(c2ccncc2)n2nc(SCc3ccccc3Cl)nc2N1 (stereo not drawn)	·	-19%	-8%	·	·	-4%
NS(=O)(=O)c1ccc(N/N=C/c2ccc(Cl)cc2)c([N+](=O)[O-])c1	·	-2%	·	·	·	·
O=c1c2cn[nH]c2nc(SCc2cc(=O)n3cc(Br)ccc3n2)n1-c1ccc(Br)cc1	-51*	1%	?	?	-23%	?
COc1cc(OC)c(C(=O)NC23CC4CC(CC(C4)C2)C3)cc1OC	3	14%	18µM*	-7%	-4%	?
CC(C)Cc1nn2c(=O)cc(COC(=O)c3cccc(NC(=O)c4cccs4)c3)nc2s1	·	-4%	8.2µM*	·	·	?
CS(=O)(=O)Nc1ccc(Cc2ccc(NS(C)(=O)=O)cc2)cc1	0	?	-27%	-9%	-6%	-8%
CCCc1c(C(=O)N/N=C(\C)c2ccccn2)nnn1-c1nonc1N	98	-16%	1.6µM*	?	?	2.6µM*
O=c1oc2ccccc2c(NC2CCCCC2)c1NS(=O)(=O)c1cccs1	·	5%	·	·	·	·
COc1ccc2cc(C(c3nnnn3CCc3ccccc3)N3CCCC(C)C3)c(=O)[nH]c2c1 (stereo not drawn)	-85*	?	?	-2%	1%	?
SMILES	IL1B secr inh	12-LOX inh	DT40 TDP1 no CPT	HT1080 IDH1KD tx	HT1080NT lethal	TDP1 cell CPT
CCn1c(=O)c2c(nc(C=Cc3ccc(OC)c(OC)c3)n2C)n(CC)c1=O	·	-25%[57.4 µM]	·	·	·	·
O=C(NC1CCCCC1)N[C@H]1[C@H](O)[C@@H](Oc2ccccc2)[C@@H]2OC[C@H]1O2	·	23%[176 µM]	·	·	·	·
Cc1cc(CN2CCN(C(=O)NC(C)Cn3cccn3)CC2)no1 (stereo not drawn)	·	41%	·	·	·	·
NC(=O)c1c(NC(=O)C2CCCO2)sc2c1CCC2 (stereo not drawn)	-26	10%	-6%	10%	2%	0%
CCNc1ccc(S(=O)(=O)N2CCOCC2)cc1NCC(=O)Nc1cccc(Br)c1	-14	-28%	2.6µM*	-20%	-3%	7.3µM*
O=C(N/N=C/c1ccc([N+](=O)[O-])o1)C(O)c1ccccc1 (stereo not drawn)	-7	0%	6.5µM*	-27%	?	8.2µM*
CCCCOC(=O)c1ccc(NC(=O)CN2C(=O)NC3(CCCCCC3)C2=O)cc1	?	5%	8.2µM*	?	5%[9.24 µM]	10µM*
COc1ccccc1CNS(=O)(=O)c1ccc(N2CCCC2)cc1Br	-5	-11%	?	-13%	-11%	16µM*
Cc1nc2c3ccccc3n(Cc3ccccc3F)c2s1	49	-3%	?	-23%	-19%	?
O=C(c1cccs1)N(Cc1cc2ccccc2[nH]c1=O)c1ccccc1	-16	1%	10µM*	-2%	15%	13µM*
O=C(/C(=N/N=C/c1ccc(O)c(O)c1O)c1ccccc1)c1ccccc1	-5	14µM*	?	?	-16%	?
Cc1ccc(NC(=O)NC(=O)CN2CCCC2c2ccc3c(c2)OCCO3)cc1C (stereo not drawn)	-13	144%	?	-7%	7%[9.24 µM]	29µM*
Cc1cnc(C(=O)N2CCN(S(=O)(=O)c3cccc(Br)c3)CC2)cn1	10	1%	?	7%	6%	-28%
Cc1ccc(C(C)C)c(OCCNC(=S)Nc2cccc3ccccc23)c1	0	?	13µM*	7.9µM*	5.6µM*	14µM*
CN(C)C(CNC(=O)c1cccc(S(=O)(=O)N2CC3(C)CC2CC(C)(C)C3)c1)c1ccco1 (stereo not drawn)	-6	-8%	16µM*	3%	-1%	?
CCOc1ccc(-n2c(SC)nc3c(c2=O)SCC3)cc1	7	?	-28%	-4%	0%	-23%
COc1ccccc1/C=C/CN1CCCC(CCC(=O)NCc2ccc(F)c(F)c2)C1 (stereo not drawn)	-74*	-17%	?	?	?	?
